Results from PubChem BioAssay (NCI).
About 79,000 compounds went through this panel and 15% of them were active in at least one assay; those are over-represented in the sample as a whole. A number with no mark means an inactive call. Calls of active or inactive are those of the source. No stated cut-off is given here; in the data, active means growth inhibition above about 70%; inactive means the rest. Where a SMILES comes first, the peptide text is derived from it. Bridges are numbered along the chain shown (N, C = ends). Roman numbers before positions name the chains, in order. [ ]: non-standard residue; d: D form. The star is where a group is joined. Phe(4-NO2) = N[CH](Cc1ccc([N+](=O)[O-])cc1)C(=O)O; Boc = CC(C)(C)OC(=O)*; OtBu = CC(C)(C)O*

Assays:
[1] = NCI Yeast Anticancer Drug Screen. Data for the rad50 strain (AID 155);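 further: 0% = growth of vehicle-only cultures of the same strain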; settings: S. cerevisiae rad50 strain growth inhibition; at 50.0 µM; active compounds read high
Method in brief: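 DNA repair mutant yeast, compound exposure, growth read-out; inhibition is taken relative to vehicle.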

[2] = NCI Yeast Anticancer Drug Screen. Data for the mec2-1 strain (AID 157); settings: S. cerevisiae mec2-1 strain, at 50.0 µM, active compounds read high
Method in brief: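 Cells of the genetically defined mec2-1 yeast strain are incubated with test compound. Inhibition of growth is calculated against vehicle-treated controls.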

[3] = NCI Yeast Anticancer Drug Screen. Data for the sgs1 mgt1 strain (AID 161);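 further: 0% = growth of cultures given vehicle only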; settings: S. cerevisiae sgs1 mgt1 strain, at 50.0 µM, active compounds read high
Method in brief: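 Inhibition of yeast growth, normalised to vehicle-treated controls, is reported for a strain bearing genetic alterations in DNA damage repair.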

[4] = NCI Yeast Anticancer Drug Screen. Data for the cln2 rad14 strain (AID 165);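 further: 0% = growth equal to vehicle treated cultures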; settings: S. cerevisiae cln2 rad14 strain, at 50.0 µM, active compounds read high
Method in brief: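 The screen exposed genetically defined yeast (cln2 rad14) to test compounds and scored growth inhibition relative to vehicle-treated controls.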

[5] = NCI Yeast Anticancer Drug Screen. Data for the bub3 strain (AID 167); settings: S. cerevisiae bub3 mutant strain, at 50.0 µM, active compounds read high
Method in brief: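 In this screen, a yeast mutant lacking normal mitotic checkpoint function is challenged with compound. Relative growth versus vehicle gives the inhibition value.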

[6] = NCI Yeast Anticancer Drug Screen. Data for the mlh1 rad18 strain (AID 175); settings: S. cerevisiae mlh1 rad18 strain growth inhibition; at 50.0 µM; active compounds read high
Method in brief: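 Compound-treated yeast growth, normalised to vehicle controls. Strain bears defined DNA repair mutations.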

Row | SMILES | growth inhibition [1] | growth inhibition [2] | growth inhibition [3] | growth inhibition [4] | growth inhibition [5] | growth inhibition [6]
1 | COc1cc(CCNC(=O)CC(C)C)ccc1OCc1ccccc1 | -14.9% | -27% | 1.35% | -30.5% | -11.9% | -15.9%
2 | CC(=O)Oc1ccc(C(c2ccc(OC(C)=O)cc2)c2ccccn2)cc1 | 18.3% | -0.6% | -9.25% | -62.4% | -40.9% | -22.9%
3 | CC(=O)c1cc2c(cc1C)CCCC2(C)C | 0.95% | -3.8% | -2.4% | -1.5% | 4.4% | 1.35%
4 | CCCC(C)C(=O)OC1CCCCC1 (stereo not given) | 9.35% | 1.3% | -0.85% | -21.4% | 7.6% | 3%
5 | Cc1ccc(-c2n[nH]c(=O)n2/N=C\c2ccc([N+](=O)[O-])cc2)cc1 | 34% | 7.3% | -12.4% | 3.55% | -11.9% | -41.5%
6 | Cc1cc(C)n(-c2ccc(Cl)nn2)n1 | 9.25% | 8.35% | 4.35% | -27.6% | 9% | -1.7%
7 | O=C(/C=C/NC(=O)OCc1ccccc1)OCc1ccccc1 | 9.35% | -5.5% | -0.9% | 17.1% | 3.55% | 0.95%
8 | Cc1[nH]nc2c1NC(=O)OC2 | -3.1% | -1.1% | 1.5% | -23.4% | -8.15% | 2.45%
9 | N#Cc1nc(Nc2cccc3ccccc23)sc1N | 8.2% | 14.8% | 20.9% | 12.1% | 15.7% | 51.1%
10 | CC(C)CC(NC(=O)C(N)CSSCC(N)C(=O)NC(CC(C)C)C(=O)O)C(=O)O (stereo not drawn) (I: H-Cys-Leu-OH / II: H-Cys-Leu-OH; disulfide I:1-II:1; configuration not given here) | -10.6% | -6.85% | -9.8% | -23.1% | -1.25% | -6.9%
11 | Cc1ccc(C(C)C)cc1NC(=O)c1cccc([N+](=O)[O-])c1 | -8.4% | 6.9% | 18.9% | -7.1% | 18.9% | 8%
12 | CCOC(=O)[n+]1c(C)ccc2ccccc21 | -20% | -10.9% | -9.55% | -23.8% | 11% | -13.8%
13 | CC(=O)Nc1ccc(NC(=O)c2ccccc2Cl)cc1 | -0.45% | -9.15% | 4.7% | -6.6% | 10.9% | -33.1%
14 | CCc1nc(-c2ccccc2)nc2c1nc(-c1cccc(C)c1)n2Nc1ccccc1 | 1.45% | 3.1% | -6.15% | -3% | -1.6% | 24.1%
15 | O=S1(=O)C2CCCCCC2(N2CCOCC2)C1C1CCCCC1 (stereo not given) | 16.7% | 22.4% | -0.45% | 25.4% | 6% | 15.1%
16 | COc1ccc2c(c1)C1(C)CCCC(C)C1=CC2=O (stereo not given) | 84% (active) | 78.3% (active) | 82.8% (active) | 28.1% | 87.8% (active) | 85% (active)
17 | Oc1cccc(N=Cc2ccccc2O)c1 | 4.3% | -4.85% | 0.15% | -18.8% | -5.15% | 0.15%
18 | CC1(C)CC(C2=NCCO2)CC(C)(C)N1 | -43.7% | -29.2% | -39.3% | -6.45% | 15.2% | -31.1%
19 | Cc1cc2cc(Cl)ccc2nc1C(=O)c1ccccc1 | -5.75% | -24.4% | -3.3% | 17.7% | -6.65% | -18.7%
20 | N#Cc1nc(-c2ccccc2C(=O)O)oc1N | -0.5% | 9.8% | -16.1% | 5.7% | -7.15% | -62%

Row | SMILES | growth inhibition [1] | growth inhibition [2] | growth inhibition [3] | growth inhibition [4] | growth inhibition [5] | growth inhibition [6]
21 | OC(c1ccccc1)(c1ccccc1)c1ccccc1CNc1ccccc1 | 45.5% | 30.4% | 26.2% | 8% | 19.8% | 49.8%
22 | O=C(O)c1cccc(NC(=O)C(F)(F)F)c1 | -1.1% | 1.6% | -18.9% | -29.4% | -6.05% | -2.15%
23 | C[N+](C)(C)CCc1ccccc1 | 1.9% | -3.15% | -0.85% | -26.4% | -12.9% | 16.1%
24 | CCOC(=O)c1cn(Cc2ccccc2)c(=O)n1Cc1ccccc1 | 36% | 23.3% | 23.5% | -2.4% | 42.5% | 56.1%
25 | C[C@]12CC[C@@H]3c4ccc(OP(=O)(O)O)cc4CC[C@H]3[C@@H]1CCC2=O | -7% | 4.9% | -22.7% | -23.9% | -24.6% | -14.1%
26 | CCOc1nc2ccc(N)cc2s1 | 19.6% | -9.55% | 3.25% | -31.9% | 11.4% | -12.3%
27 | CNC(=O)OCc1c(COC(=O)NC)c(-c2ccc(SC)cc2)n(C)c1C | 24.9% | 8.4% | 47.4% | 0.1% | 2.6% | 49.7%
28 | CCO/C=C1/C(=O)N(C)c2c1c(=O)n(C)c(=O)n2C | -46.9% | -0.25% | -4.05% | -14.3% | -18.1% | -5.15%
29 | CCC(=O)OC1CCCCC1C1CCCCC1 (stereo not given) | 1.55% | -2.35% | 8% | -37.6% | -3.45% | -3.9%
30 | O=C(c1ccccc1)c1ccccc1-c1nc2ccccc2c(=O)o1 | 11.8% | -6.65% | 1.65% | 29.9% | 30.8% | -0.8%
31 | CC12CCC3c4ccc(O)cc4CCC3C1CC(OC1OC(C(=O)O)C(O)C(O)C1O)C2O (stereo not given) | 31.6% | 5.9% | 13.5% | 2.4% | 2.4% | 22.2%
32 | CCOC(=O)/C(C#N)=C/c1cc(Br)c(O)c(OC)c1 | -12.3% | -22% | 25.4% | -0.8% | 6.25% | 10.8%
33 | O=C(c1ccncc1)c1c(Cc2ccccc2)ccc2ccccc12 | -0.3% | -0.65% | -9.25% | -4% | 5.45% | -1.35%
34 | CC(=O)NC(CCC(=O)OC(C)(C)C)C(=O)NC(CCC(=O)OC(C)(C)C)C(=O)NC(Cc1ccc([N+](=O)[O-])cc1)C(=O)NC(CCCCNC(=O)OC(C)(C)C)C(=O)NC(CCCCNC(=O)OC(C)(C)C)C(=O)NCC(=O)O (stereo not given) (Ac-E(OtBu)E(OtBu)[Phe(4-NO2)]K(Boc)K(Boc)G-OH; configuration not given here) | -31.4% | -19.4% | -22.6% | 13.4% | -8.2% | -27.3%
35 | CCSC1C(N=[N+]=[N-])C(CO)OC1n1cnc2c(N)ncnc21 (stereo not given) | 1.3% | -3.2% | 9.3% | 10.9% | -2% | 4.7%
36 | CCOC(=O)N/N=C(\Cc1ccccc1)OCC | 16% | 13.2% | 8.45% | 13.7% | 14.6% | 39.2%
37 | Nc1ccc(F)c([N+](=O)[O-])c1 | -6.05% | 0.65% | -1.6% | -23.6% | -1.55% | -1.2%
38 | C[n+]1c(C2(O)CCCCCCCCCCC2)sc2ccccc21 | 3.8% | 10.1% | 1.5% | -11.3% | 1.4% | 34.4%
39 | O=C(NC(=O)c1cn(CCN(CCO)C(=O)NCCCCCCNC(=O)N(CCO)CCn2cc(C(=O)NC(=O)OCc3ccccc3)c(=O)[nH]c2=O)c(=O)[nH]c1=O)OCc1ccccc1 | -2.5% | 7.05% | -18.9% | -23.9% | 0.9% | -17.9%
40 | O=C(/C=C/c1ccccc1)Cc1nc2nnc(NC(=O)Nc3ccc(Cl)cc3)n2[nH]c1=O | -9.15% | 1.85% | 1.5% | -8.05% | 6.15% | 4.65%
